The source of these data is PubChem BioAssay (NCATS).

Values joined by “and” are separate entries in the source; they are usually repeats but may differ in a detail not shown here. Equal values may be shown once. Records with an inconclusive call do not appear. Active and inactive are the calls of the source. Unless noted, no rule for the calls is given here.

A short description of assay [1]: qHTS Assay for Identifying Gametocytocidal Compounds (AID 743244; active = well fitted curve in the direction sought with a large enough effect; an effect the other way counts as inactive or inconclusive; also: potency is read from the fitted curve at half-maximal effect;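 as to max response: % is scaled to controls: 0 for no effect and ±100 for the full control effect; actives lower the fluorescent signal which means gametocytes are killed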). The following applies: P. falciparum 3D7 stage III-V gametocytes, alamarBlue, 72 h; max response: stronger effect = lower value. A digest of the protocol: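 P. falciparum 3D7 stage III–V gametocytes (20,000 cells/well) were exposed to compounds for 72 h at 37 °C, 5% CO2. AlamarBlue was then added for 24 h; decreased resorufin fluorescence (Ex 525/Em 598 nm) indicated loss of viability.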

A short description of assay [2]: qHTS profiling for inhibitors of Plasmodium falciparum (3D7) proliferation (AID 743322).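 Also: infected erythrocytes exposed to compound for 72 h before lysis; 100% = DMSO vehicle wells and 0% = 0.29 µM artemisinin.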 The following applies: P. falciparum 3D7 proliferation; at 28.7 µM (top of the series) unless noted. The method in brief:
(§1)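 Parasite DNA was quantified by SYBR Green I fluorescence (ex 485, em 535 nm) after overnight lysis in saponin/Triton buffer at room temperature. Cultures at 0.3% parasitemia and 2.5% hematocrit were first exposed to compound for 72 h at 37 C; signals were normalised to artemisinin (0.29 uM) and vehicle wells.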

Assay [3] is described as follows: qHTS profiling for inhibitors of Plasmodium falciparum (DD2) proliferation (AID 743323). The following applies: lower = more inhibition; at 28.7 µM (top of the series) unless noted. A digest of the protocol:
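SYBR Green fluorescence (ex 485, em 535 nm) of lysed cultures gives parasite DNA content; wells normalized to artemisinin (0.29 uM) and DMSO controls. Infected red cells: 0.3% parasitemia, 2.5% hematocrit, 72 h, 37 C.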
A general note: qHTS replaces the single test concentration by a dilution series.

Assay [4] is described as follows: qHTS profiling for inhibitors of Plasmodium falciparum (HB3) proliferation (AID 743324; active = well fitted curve in the direction sought with a large enough effect; an effect the other way counts as inactive or inconclusive;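 also: 100% = DMSO vehicle wells and 0% = artemisinin-treated control wells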). The following applies: Plasmodium falciparum HB3 blood-stage proliferation; at 28.7 µM (top of the series) unless noted. A digest of the protocol: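 SYBR Green fluorescence (485 ex/535 em) of lysed cultures, incubated overnight at room temperature in the dark, quantifies parasite DNA. Infected erythrocytes at 0.3% parasitemia and 2.5% hematocrit were exposed 72 h; values normalized to DMSO and 0.29 uM artemisinin controls.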

Assay [5] is described as follows: qHTS profiling of the MIPE4 collection as inhibitors of Plasmodium falciparum (3D7) proliferation (AID 743344).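 Also: scaled between DMSO vehicle wells and 0.29 µM artemisinin as full inhibition.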 The following applies: P. falciparum 3D7 in erythrocytes, SYBR Green DNA fluorescence, 72 h; at 28.5 µM (top of the series) unless noted. A digest of the protocol:
as §1

Assay [6] can be described thus: qHTS profiling of the MIPE4 collection as inhibitors of Plasmodium falciparum (DD2) proliferation (AID 743345). The following applies: P. falciparum Dd2 in erythrocytes, SYBR Green DNA, 72 h; at 28.5 µM (top of the series) unless noted. A digest of the protocol: as §1
The nature of assay [7]: qHTS profiling of the MIPE4 collection as inhibitors of Plasmodium falciparum (DD2) proliferation (Rep 2) (AID 743346). The following applies: P. falciparum Dd2 in erythrocytes, SYBR Green DNA, 72 h; at 28.5 µM (top of the series) unless noted. The method in brief:
as §1

Assay [8] can be described thus: qHTS for compounds that reverse cellular toxicity of Amyloid beta (A-beta) peptide in yeast: LOPAC Validation Assay (AID 720559; active = well fitted curve in the direction sought with a large enough effect; an effect the other way counts as inactive or inconclusive;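 also: plate controls were DMSO for no effect and equimolar ferric chloride plus clioquinol rescue for full effect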). The method in brief: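 Medium dispensed, compounds pinned, A-beta yeast suspension added; plates held at 30 C for 48 hr; absorbance measured at 600 nm to gauge growth; values scaled between DMSO and FeCl3/clioquinol (equimolar) controls.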

Assay [9] can be described thus: qHTS for Activators of Parkin Expression: LOPAC Validation Assay (NLuc Reporter) (AID 720572; active = well fitted curve in the direction sought with a large enough effect; an effect the other way counts as inactive or inconclusive). A digest of the protocol:
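NLuc signal, read 10 min after reagent and following a prior FLuc read, is normalized to DMSO (0) and positive controls (100%). Cells: neuronal Parkin-promoter coincidence reporter line; compounds tested 7-point, 24 h, 37 C, 5% CO2.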

Assay [10] concerns the target T1, Hexokinase-4 (Homo sapiens) + Glucokinase regulatory protein (Homo sapiens) (UniProt P35557+Q14397). Kind of assay: qHTS assay for inhibitors of recombinant human GCK-GKRP interaction: Diaphorase-coupled assay (AID 743205; active = well fitted curve in the direction sought with a large enough effect; an effect the other way counts as inactive or inconclusive). The method in brief: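 25 mM Hepes pH 7.6, 5 mM glucose, 0.4 mM ATP, 4 U/ml G6PDH; 10 nM each GST-GCK/FLAG-GKRP. Kinetic fluorescence read, 1/min × 30 min. Normalized: DMSO ± enzyme = max/min.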

Assay [11] is described as follows: qHTS assay for cell viability of HEK293 cells (AID 743288; active = well fitted curve in the direction sought with a large enough effect; an effect the other way counts as inactive or inconclusive; also: potency is read from the fitted curve at half-maximal effect; nearly all actives have a fitted effect of over 50% in size). To be noted: ATP luminescence (CellTiter-Glo), 18 h; max response: stronger effect = lower value. A digest of the protocol:
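Viable-cell counts were inferred from luciferase-based ATP content in HEK293 cells seeded at 2,000/well, pre-incubated ≥5 h, then dosed with DMSO-solubilised compounds for 18 h at 37 C.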

Assay [12] can be described thus: qHTS assay for cell viability of the p53RE-bla HCT-116 cell line (AID 743292; active = well fitted curve in the direction sought with a large enough effect; an effect the other way counts as inactive or inconclusive; also: potency is read from the fitted curve at half-maximal effect; nearly all actives have a fitted effect of over 55% in size). A digest of the protocol: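 Compound-exposed HCT-116 (p53RE-bla) cells, 4,000 per well, were kept 16 h at 37 C following a 5 h preincubation. Cell number was estimated from total ATP by CellTiter-Glo luminescence read after 30 min at room temperature.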
Assay [13] in a line: qHTS profiling of the MIPE4 collection as inhibitors of Plasmodium falciparum (HB3) proliferation (AID 743347).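 Also: plate controls were DMSO vehicle wells for no effect and artemisinin wells for full effect.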 To be noted: P. falciparum HB3 in erythrocytes, SYBR Green DNA, 72 h; at 28.5 µM (top of the series) unless noted. The method in brief:
as §1

A short description of assay [14]: qHTS for Activators of Parkin Expression: LOPAC Validation Assay (FLuc Reporter) (AID 720573; active = well fitted curve in the direction sought with a large enough effect; an effect the other way counts as inactive or inconclusive). A digest of the protocol:
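Cells seeded, 24 h; compounds pinned, 7-pt dose response; 24 h at 37 C/5% CO2; volume reduced; FLuc reagent 10 min RT; luminescence read. Normalization: DMSO = 0, positive control = 100%.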

Assay [15] deals with T1, Hexokinase-4 (Homo sapiens) + Glucokinase regulatory protein (Homo sapiens). The assay can be described thus: qHTS assay for inhibitors of recombinant human GCK-GKRP interaction: HTRF assay (AID 743207; active = well fitted curve in the direction sought with a large enough effect; an effect the other way counts as inactive or inconclusive;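 also: 0% = DMSO with GCK present and -100% = DMSO wells lacking GCK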). A digest of the protocol: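 5 nM GST-GCK + 5 nM FLAG-GKRP + 2 uM S6P, pH 7.1 buffer (25 mM Hepes, 2 mM MgCl2, 25 mM KCl, 1 mM DTT, Tween/BSA); pin-transferred cpd; anti-FLAG XL665/anti-GST K; 60 min RT; HTRF.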

T1 sequence (P35557 whole entry, looked up): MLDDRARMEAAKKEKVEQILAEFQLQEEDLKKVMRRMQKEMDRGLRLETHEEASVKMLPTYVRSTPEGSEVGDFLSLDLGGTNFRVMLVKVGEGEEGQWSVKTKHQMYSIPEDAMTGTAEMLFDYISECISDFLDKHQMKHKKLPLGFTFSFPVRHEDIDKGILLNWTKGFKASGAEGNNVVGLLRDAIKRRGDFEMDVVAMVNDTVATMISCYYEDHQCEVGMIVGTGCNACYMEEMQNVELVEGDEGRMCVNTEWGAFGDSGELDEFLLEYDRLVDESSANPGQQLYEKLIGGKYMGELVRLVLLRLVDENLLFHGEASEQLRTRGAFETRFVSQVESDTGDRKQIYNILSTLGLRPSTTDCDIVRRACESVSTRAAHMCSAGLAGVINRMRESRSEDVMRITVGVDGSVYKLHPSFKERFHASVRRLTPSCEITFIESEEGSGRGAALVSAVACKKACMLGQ
T1 sequence (Q14397 whole entry, looked up): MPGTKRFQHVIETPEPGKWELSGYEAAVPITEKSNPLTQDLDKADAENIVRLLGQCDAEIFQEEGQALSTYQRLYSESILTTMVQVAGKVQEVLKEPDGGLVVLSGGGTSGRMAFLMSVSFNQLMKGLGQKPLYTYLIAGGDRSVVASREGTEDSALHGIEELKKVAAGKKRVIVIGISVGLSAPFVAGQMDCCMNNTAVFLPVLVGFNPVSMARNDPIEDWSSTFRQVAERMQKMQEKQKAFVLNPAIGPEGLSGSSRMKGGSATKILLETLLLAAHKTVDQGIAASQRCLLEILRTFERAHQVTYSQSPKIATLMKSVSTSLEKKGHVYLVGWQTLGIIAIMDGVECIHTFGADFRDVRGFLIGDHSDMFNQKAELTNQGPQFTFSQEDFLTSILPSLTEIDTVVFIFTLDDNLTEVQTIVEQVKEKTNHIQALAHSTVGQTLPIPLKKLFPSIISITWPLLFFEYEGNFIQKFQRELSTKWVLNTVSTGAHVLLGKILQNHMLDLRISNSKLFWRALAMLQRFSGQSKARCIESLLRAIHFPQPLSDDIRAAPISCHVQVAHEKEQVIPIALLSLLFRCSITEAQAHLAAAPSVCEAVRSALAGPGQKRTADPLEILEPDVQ

For the molecule `CC1(C)Cc2c(-c3ccccc3)c(-c3ccc(Cl)cc3)c(CC(=O)O)n2C1`, the max response in [1] is 1.94% (inactive). Besides, the remaining parasite growth % (stronger effect = lower value) in assay [2] came out at 6.49%. Further, the activity, percent of control in [3] stood at 13.4%. In assay [4], the remaining proliferation (% of control), lower = more inhibition turned out to be 7.77%. In assay [5], this molecule gave a parasite growth, % of DMSO control of 61%. Besides, the parasite growth remaining, % of DMSO control (lower = more inhibition) in assay [6] was found to be 90.7%. In assay [7], this molecule yielded a parasite growth, % of control (lower = inhibition) of 63.6%.

For the molecule `Cc1cc2c(C(C)C)c(O)c(O)c(C=O)c2c(O)c1-c1c(C)cc2c(C(C)C)c(O)c(O)c(C=O)c2c1O`, the molecule was classed as inactive in assay [8] and in assay [10]. The Potency entry in assay [9] was “inactive”. In addition, the values for the Potency in [11] and in assay [12] were 35.5 µM (active) and 12.6 µM (active), respectively. Further, the remaining parasite growth % (stronger effect = lower value) in [2] was 5.05% and 5.11%. Besides, in assay [3], the activity, percent of control is 13.9% and 10.5%. This molecule gave a parasite growth, % of DMSO control in assay [5] of 8.6%. This molecule displayed a parasite growth remaining, % of DMSO control (lower = more inhibition) in assay [6] of 15%. In [7], this molecule had a parasite growth, % of control (lower = inhibition) of 19.3%. Moreover, the growth, % of control in assay [13] is 14.8%.

Consider `Clc1cccc(Cl)c1NC1=NCCN1`, for which the molecule was called inactive in assay [8], in assay [14], in assay [10] and in [15]. Moreover, the Potency entry in [9] was “inactive”. Moreover, in assay [1], the max response was 7.62% (inactive) and 5.35% (inactive). The same molecule displayed a parasite growth, % of DMSO control in [5] of 86.2%. In assay [6], this molecule registered a parasite growth remaining, % of DMSO control (lower = more inhibition) of 77.5%. In assay [7], this molecule came in with a parasite growth, % of control (lower = inhibition) of 56.5%. The molecule also registered a growth, % of control in assay [13] of 70.5%.

As to `CO[C@@H]1[C@H](N(C)C(=O)c2ccccc2)C[C@H]2O[C@]1(C)n1c3ccccc3c3c4c(c5c6ccccc6n2c5c31)C(=O)NC4`, the Potency in assay [1] is 5.9 µM (active).

For the molecule `Oc1ccc(C2CNCCc3c2cc(O)c(O)c3Cl)cc1` (stereo not drawn), the result in assay [10] and in assay [15] was inactive. Also, the max response in assay [1] was 2.69% (inactive) and -7.1% (inactive). Besides, the parasite growth, % of DMSO control in assay [5] was determined as 6.63%. In [6], this molecule registered a parasite growth remaining, % of DMSO control (lower = more inhibition) of 65.8%. Also, the parasite growth, % of control (lower = inhibition) in assay [7] was 14.2%. The growth, % of control in assay [13] came out at 7.76%.

With `Cc1cc2c(F)c(Oc3ncnn4cc(OC[C@@H](C)O)c(C)c34)ccc2[nH]1`, the max response in assay [1] was -5% (inactive). Besides, the remaining parasite growth % (stronger effect = lower value) in assay [2] worked out at 101%. Moreover, in assay [3], the activity, percent of control stood at 101%. This molecule also registered a remaining proliferation (% of control), lower = more inhibition in [4] of 75.1%. The parasite growth, % of DMSO control in [5] is 46.6%. This molecule also registered a parasite growth remaining, % of DMSO control (lower = more inhibition) in [6] of 93.1%. Besides, the parasite growth, % of control (lower = inhibition) in [7] stood at 54.4%.
